MmCpn inh – Inhibitors of TCP-1 ring complex (TRiC) of Methanococcus maripaludis (MmCpn): qHTS | purified Mm-Cpn ATPase, ADP Transcreener TR-FRET | Potency, µM (doses to about 76.9 µM), for inactives: at the top dose activity, negative = inhibition, usual class: inhibitors | hit rate 0.031% among 330,000 | AID 504842, 2011; active means well fitted curve in the direction sought with a large enough effect; inconclusive means small, poorly fitted or top-dose-only effect, or another doubt; inactive means no such curve, though single readings can be large; an effect the other way counts as inactive or inconclusive; further: potency means the concentration at half of the fitted maximal effect; on the % scale 0 is the no-effect control and ±100 the full control effect; nearly all actives have a fitted effect of over 80% in size
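25 nM Mm-CPN + cpd, 10 min 37°C; + 10 uM ATP, 30 min 37°C; buffer 30 mM Tris pH 7.4, 100 mM KCl, 5 mM MgCl2, 1 mM DTT; Transcreener ADP HTRF detection 30 min RT.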
Rango-impB inh – qHTS Assay for Inhibitors of Rango (Ran-regulated importin-beta cargo) - Importin beta complex formation; Rango CFP/YFP FRET sensor + importin beta, 45 min; Potency, µM (doses to about 92.2 µM), without a hit: at the top dose inhibition of complex formation; hit rate 0.031% among 340,000; Importin subunit beta-1 (Homo sapiens), Q14974; AID 540263, 2011;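 further: potency means the concentration at half of the fitted maximal effect; 0% = DMSO wells and 100% = buffer wells lacking importin beta; nearly all actives have a fitted effect of over 15% in size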
Target sequence (Q14974 whole entry, looked up): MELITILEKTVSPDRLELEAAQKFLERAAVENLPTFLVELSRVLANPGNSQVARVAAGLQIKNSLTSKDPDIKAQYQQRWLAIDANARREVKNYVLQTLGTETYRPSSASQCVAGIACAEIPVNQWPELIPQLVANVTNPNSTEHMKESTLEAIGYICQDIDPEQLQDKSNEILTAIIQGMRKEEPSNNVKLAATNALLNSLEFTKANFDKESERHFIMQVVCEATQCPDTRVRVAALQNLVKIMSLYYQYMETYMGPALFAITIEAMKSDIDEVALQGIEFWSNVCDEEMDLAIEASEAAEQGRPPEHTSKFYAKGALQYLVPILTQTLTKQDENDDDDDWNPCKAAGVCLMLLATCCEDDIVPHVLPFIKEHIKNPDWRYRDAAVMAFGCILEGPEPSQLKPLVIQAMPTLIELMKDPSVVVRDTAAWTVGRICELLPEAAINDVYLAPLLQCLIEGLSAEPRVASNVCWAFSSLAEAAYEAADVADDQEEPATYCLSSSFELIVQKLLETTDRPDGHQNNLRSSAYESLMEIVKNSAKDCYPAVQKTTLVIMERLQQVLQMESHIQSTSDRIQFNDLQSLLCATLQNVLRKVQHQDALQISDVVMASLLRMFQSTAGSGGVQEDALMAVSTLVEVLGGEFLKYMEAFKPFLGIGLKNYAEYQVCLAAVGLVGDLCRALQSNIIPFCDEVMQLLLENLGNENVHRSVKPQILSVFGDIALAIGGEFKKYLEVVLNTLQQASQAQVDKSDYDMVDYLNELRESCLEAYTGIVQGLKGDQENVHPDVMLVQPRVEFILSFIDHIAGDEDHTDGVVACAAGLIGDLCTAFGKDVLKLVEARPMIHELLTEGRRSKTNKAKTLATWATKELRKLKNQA
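FRET biosensor Rango (snurportin 1 IBB between N-terminal EYFP and C-terminal Cerulean), 50 nM in PBS/1 mM DTT/0.02% Tween-20/0.1% BSA, preincubated 5 min RT with compound; 0.125 microM importin beta added, 45 min RT, CFP/YFP FRET ratio read.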
CCT chaperon mod – High-Throughput Screening for Modulators of Cytosolic Chaperonin Activity; purified chaperonin ATPase assay, HTRF ADP detection, 30 min; activity change, % (concentration not given with the values), hits read low; hit rate 0.3% among 360,000; in the data active means activity change below about -30%; further: on the % scale 0 is the no-effect control and ±100 the full control effect
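ATPase activity: ADP formed was measured by HTRF Transcreener (665/615 nm ratio) after 30 min at 37 deg C with 10 uM ATP. Compounds screened at one 76 uM concentration against 40 or 20 nM TRiC in Tris pH 7.4/KCl/MgCl2/DTT buffer.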
a7 integrin act – qHTS for Activators of Integrin-Mediated Alleviation for Muscular Dystrophy | alpha7betagal myoblasts, beta-gal FDG fluorescence, 48 h | AID 624291, 2012 | hit rate 0.064% among 350,000 | Potency, µM (top dose mostly 38.3 µM), for inactives: at the top dose activation, actives largely listed as activators; active means well fitted curve in the direction sought with a large enough effect; inconclusive means small, poorly fitted or top-dose-only effect, or another doubt; inactive means no such curve, though single readings can be large; an effect the other way counts as inactive or inconclusive;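 further: potency means the concentration at half of the fitted maximal effect; 100% = response of the positive control SU9516; nearly all actives have a fitted effect of over 60% in size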
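alpha7betagal+/- myoblasts (passage 13, 250/well) treated 48 h at 37C with compounds at 1:260 dilution of DMSO stock. Lysed, then beta-galactosidase activity read as FDG fluorescence (ex 480/em 540) after 30 min, with pre-read for autofluorescence.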
Rango release inh – qHTS Assay for Inhibitors of RanGTP induced Rango (Ran-regulated importin-beta cargo) - Importin beta complex dissociation. Snurportin-1 (Homo sapiens) + GTP-binding nuclear protein Ran (Homo sapiens) + Importin …. Biochemical FRET Rango-importin beta, RanGTP-induced dissociation. Potency, µM (highest dose often 46.1 µM), inactives show at the highest dose activity change, negative = inhibition. hit rate 0.071% among 340,000. AID 540253, 2011; further: potency means the concentration at half of the fitted maximal effect; % of control where 0% means no effect; nearly all actives have a fitted effect of over 45% in size
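Compounds sat 5 min at room temperature with 0.1 uM Rango biosensor plus 0.25 uM importin beta, then FRET pre-read. RanGTP-RCC1 (0.6 uM Ran, 2mM GTP, 0.2 uM RCC1) added for 45 min, and the CFP/YFP post-read measured blocked complex dissociation.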
Active calls of the source: *; ? = inconclusive; nt = not tested or not shown; ! = not confirmed by another sample; [ ] = dose if it differs, or a comment. In the library only some 0.51% were active in any assay of this set; here they are far more common. Unless noted, the call rests on the fitted dose curve.

SMILES	MmCpn inh	Rango-impB inh	CCT chaperon mod	a7 integrin act	Rango release inh
CCC(=O)c1ccc(OCC(=O)Nc2cc(S(=O)(=O)N3CCCCC3)ccc2N2CCN(CC)CC2)cc1	0.6%	1.7%	-120.8*	-35.0%	11.0%
Cc1ccc(NC(=O)COC(=O)c2ccc3c(c2)OCCO3)cc1S(=O)(=O)N1CCOCC1	-1.9%	0.4%	2.2	-1.0%	1.2%
C=CCn1c(SCC(=O)Nc2cc(C)on2)nc2sc3c(c2c1=O)CCCC3	-6.9%	3.1%	-64.5*	16.9%	-6.5%
CC1(C)Cc2c(c(-c3ccco3)nc3sc4c(NCCCO)ncnc4c23)CO1	-0.6%	-1.5%	-42.1*	-17.6%	-3.0%
CN(C)CCCO[C@@H]1[C@H]2OC(C)(C)O[C@H]2O[C@@H]1[C@H](O)CO	-4.6%	0.9%	-88.1*	nt	-1.7%
CCN1CCN(c2ccc(S(=O)(=O)N3CCCCC3)cc2NC(=O)COc2ccccc2)CC1	0.4%	-4.7%	-3.3	5.1%	-0.1%
CN(C)CCOC(c1ccc(Cl)cc1)c1ccccn1 (stereo not drawn)	0.3%	-2.1%	-51.1*!	nt	-7.6%
COc1ccccc1N1CC(C(=O)OC(C)C(=O)N2CCCc3ccccc32)CC1=O (stereo not drawn)	-2.8%	-0.1%	-60.5*	-15.2%	-4.6%
COc1ccc(CC(N)c2csc(Nc3cc(Oc4ccccc4)ncn3)n2)cc1 (stereo not drawn)	nt	nt	-35.8*	nt	nt
Cc1nn(CC(=O)N2CCC(C)CC2)c(=O)c2cccn12	0.0%	2.2%	-55.0*	4.3%	-15.4%
CC(C)(C)OC(=O)N1CCC[C@@H]1C(=O)N1CCC[C@@H]1C(=O)NCc1ccccc1Cl	nt	nt	-3.2	nt	nt
N#Cc1c(N2CCOCC2)nc(N2CCCCC2)c2c1CCN(C1CCCCC1)C2	-0.8%	?	-2.1	-7.0%	23.1µM*
O=C(CSc1ncc(-c2ccccc2)nn1)NCc1ccco1	-1.2%	-0.2%	-91.5*	-2.7%	1.0%
O=C(CSc1nnc(CNC(=O)c2ccco2)o1)Nc1ccc(OC(F)(F)F)cc1	-1.5%	1.3%	-47.3*	13.5%	1.1%
Cc1ccc(NC(=O)COC(=O)c2ccc(NC(=O)CC#N)cc2)cc1S(=O)(=O)N1CCOCC1	31.6µM*	-2.5%	-1.0	-11.5%	-8.5%
O=C(N[C@H](CO)Cc1ccccc1)[C@H]1O[C@@H](n2ccc(=O)[nH]c2=O)[C@H](O)[C@@H]1O	nt	nt	0.7	nt	nt
N=c1sccn1CC(=O)Nc1cccc2ccccc12	0.7%	0.3%	-121.9*	-14.3%	-11.0%
CCCC12CN3CC(C)(CN(C1)C31CCCCC1)C2=O	0.1%	7.5%	-48.0*	-5.3%	2.6%
Cc1ccc(C2=N/C(=C\c3ccc(F)cc3)C(=O)N2)cc1	-1.0%	?	-43.9*	3.4%	?
CC(=O)Nc1cccc(NC(=O)c2cccc(-c3ccc(O)cc3)c2)c1	4.1%	2.8%	-70.3*	19.0%	4.7%
Clc1ccc(-c2cccc3nccn23)c(Cl)c1	nt	nt	-76.5*	nt	nt
NC(=O)C1CCN(c2nc(-c3cccc([N+](=O)[O-])c3)cs2)CC1	1.0%	nt	nt	nt	nt
O=C([C@H]1O[C@@H](n2ccc(=O)[nH]c2=O)[C@H](O)[C@@H]1O)N1CCN(Cc2ccccn2)CC1	nt	nt	-0.3	nt	nt
c1ccc(Cn2ncc3c(N4CCN(c5ccccc5)CC4)ncnc32)cc1	nt	nt	-1.3	nt	nt
NC(=O)c1nsc(C(=O)N(c2ccccc2)C(C(=O)NCc2ccc(F)cc2)c2ccc(O)cc2)c1N (stereo not drawn)	-2.3%	-7.1%	-0.6	2.24µM*	-0.6%
SMILES	MmCpn inh	Rango-impB inh	CCT chaperon mod	a7 integrin act	Rango release inh
CCOC(=O)c1sc(=S)n(-c2ccc(OC)cc2)c1N	-0.8%	-1.3%	-11.5	1.8%	-0.8%
Cc1ccc2c(c1)/C(=C/c1ccc(F)cc1)C(=O)N2	-0.1%	1.8%	-0.4	-52.4%	13.2%
CN(N=Nc1nc[nH]c1C(N)=O)C1CCCCC1	nt	nt	-2.7	nt	nt
CCOC(=O)C1(C)CCCN(C(=O)c2ccc(OC)cc2)C1 (stereo not drawn)	nt	nt	-0.6	nt	nt
CSc1ccccc1NC(=O)Cn1ccsc1=N	-5.4%	-1.1%	-1.4	25.3%	-14.9%
COC(=O)C1CCN(c2nc3ccccc3nc2C(C#N)C(=O)OCC(C)C)CC1 (stereo not drawn)	-0.4%	?	-40.0*	-37.4%	?
Clc1cccc(-c2cccc3nccn23)c1Cl	nt	nt	-2.4	nt	nt
CN1CCN(c2nc3c(c(=O)[nH]c(=O)n3C)n2Cc2ccc([N+](=O)[O-])cc2)CC1	1.1%	0.4%	-76.1*	-30.0%	-8.3%
COc1cccc(-c2ccc3ncnc(NCc4cccc(F)c4)c3c2)c1	-4.0%	nt	nt	nt	nt
CCn1c(SCC(=O)Nc2cc(C)on2)nc2sc3c(c2c1=O)CCCC3	-10.3%	-1.8%	4.5	-37.6%	11.8%
O=C1NC(Cc2ccccc2)c2nc3ccccc3c(=O)n2-c2cc3ccccc3cc21 (stereo not drawn)	nt	nt	-11.4	-47.1%	nt
CCc1ccccc1Nc1nn2c(=O)c3ccc(C(=O)NCc4cccs4)cc3nc2s1	-26.9%	nt	nt	nt	nt
O=C(Nc1ccccc1C(=O)NC(Cc1ccc(O)cc1)C(=O)O)c1ccccc1 (stereo not drawn)	0.1%	0.6%	-36.2*	7.7%	-8.3%
CCN1CCc2c(C#N)c(N3CCCCC3)nc(N3CCOCC3)c2C1	-0.9%	?	0.6	7.5%	?
COC(=O)C1CCN(c2nc3ccccc3nc2C(C#N)C(=O)NCCc2ccccc2)CC1 (stereo not drawn)	2.1%	?	-0.8	-25.1%	?
COc1cc2c(cc1OC)C1O[C@](c3ccsc3)(C2)Oc2cc(-c3ccccc3)oc(=O)c21	0.6%[15.4 µM]	nt	nt	nt	nt
O=C(CSc1nnc(CNC(=O)c2ccco2)o1)Nc1ccc(F)cc1	1.7%	4.8%	-0.4	9.6%	4.6%
COC(=O)c1nc(-c2ccc(C)cc2)[nH]c1C(C)(C)C	nt	nt	0.6	nt	nt
O=[N+]([O-])c1ccc(N2CCN(Cc3ccccc3)CC2)c2c1no[n+]2[O-]	nt	nt	-1.2	-62.1%	nt
COc1cc(C(C)=O)ccc1OCC(=O)Nc1ccc(Cl)c(S(=O)(=O)N2CCOCC2)c1	-9.3%	-2.0%	-98.1*	22.1%	-4.3%
COc1ccccc1OC(C)C(=O)N1CCc2ccccc21 (stereo not drawn)	3.5%	4.0%	-1.5	-11.5%	-12.4%
CCCC12CN3CC(C)(CN(C1)C31C(=O)Nc3ccc(C)cc31)C2=O (stereo not drawn)	-0.3%	-2.1%	0.5	9.4%	0.2%
Cc1ccc(N2CC(C(=O)NCC3CCCO3)CC2=O)cc1Cl (stereo not drawn)	1.3%	0.0%	-143.4*	-13.9%	11.6%
